Experiments:
Conditions in all cases: concentration: 1 μM, replicates: in singlicate; n = 1
[1] = test system: CSNK1A1
[2] = test system: CSNK1D
[3] = test system: CSNK1E
[4] = test system: CSNK1G1
[5] = test system: CSNK1G2
[6] = test system: CSNK1G3
[7] = test system: CSNK2A1
[8] = test system: CSNK2A2
[9] = test system: T1, CTK
T1 construct: gene MATK

[10] = test system: DAPK1
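Also: KINOMEscan kinase panel screen.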

SMILES	%Inh [1] [%]	%Inh [2] [%]	%Inh [3] [%]	%Inh [4] [%]	%Inh [5] [%]	%Inh [6] [%]	%Inh [7] [%]	%Inh [8] [%]	%Inh [9] [%]	%Inh [10] [%]
COc1ccc2nc(-c3cccc(C)n3)nc(Nc3ccncc3)c2c1 [GSK204919]	31	49	64	0	0	7	4	0	0	0
Cc1ccc(NC(=O)Nc2cccc(Cl)c2)cc1-c1ccc(C(=O)Nc2ccncc2)cc1 [GSK1398468]	0	57	19	2	0	25	0	0	0	3
Cc1ccc(C(=O)Nc2ccc(Nc3ccnc4cc(-c5ccccn5)ccc34)cc2O)cc1.Cl [GW440146]	0	7	23	0	0	4	0	0	0	0
Cc1ccccc1-n1cnc2c(N)ncnc21 [SKF-97510]	0	5	11	0	0	0	0	0	0	94.8
COc1ccc(Nc2nccc(-c3cccc(NC(=O)c4cc5cc(F)ccc5[nH]4)c3)n2)cc1 [GSK1229782]	0	37	33	13	17	32	8	27	0	0
COc1cc(Nc2nccc(N3CCC(NC(=O)Nc4cc(C)ccc4C)C3)n2)cc(OC)c1OC (stereo not drawn) [GSK1379762]	3	0	13	1	0	22	25	0	8	0
Cc1csc(-c2nc(Nc3ccncc3)c3ccccc3n2)n1 [GW869640]	28	46	41	0	9	0	28	26	36	22
COc1ccccc1-c1ccc2c(NC(=O)C3CC3)n[nH]c2n1 [SB-711239]	10	0	2	0	5	11	0	0	0	0
Cc1ccc(-c2cc(-c3c[nH]nc3-c3ccccn3)ccn2)cc1 [GW684088]	21	26	18	10	22	24	0	0	0	11
COc1cc2ncn(-c3cc(OCC4CCCO4)c(C(N)=O)s3)c2cc1OC (stereo not drawn) [GSK204607]	0	8	17	1	0	26	8	9	0	29
CC(=O)Nc1nc2cnc(Nc3cc(NC(=O)c4cccc(CCC#N)c4)ccc3C)nc2s1	23	3	0	2	7	0	0	9	0	0
Cc1c(Cn2ccn3c(=O)cc(N4CCOCC4)nc23)cccc1C(F)(F)F [GSK2289044]	33	6	25	19	5	18	0	3	0	13
O=C(Nc1ccc2c(c1)OCO2)NC1CCN(c2ccnc(Nc3ccc(F)cc3)n2)C1 (stereo not drawn) [GSK1379724]	0	21	0	0	0	8	0	0	0	0
O=C(O)COc1ncnc2cc(-c3ccc4[nH]ncc4c3)sc12	33	0	0	17	10	34	37	20	14	17
Cl.c1ccc(-c2n[nH]cc2-c2ccnc(-c3ccc(CN4CCOCC4)cc3)c2)nc1 [GW776245]	61	58	37	16	36	0	0	0	0	13
Cc1cc(N2Cc3ccccc3C2)nc(Nc2ccc(S(=O)(=O)N3CCOCC3)cc2)n1.Cl [GSK1669917]	0	0	4	0	0	19	2	7	0	0
CCn1c(-c2cccnc2O)nc2cnccc21 [SB-736715]	16	0	0	0	0	0	0	0	3	0
CN1C(=O)C(Nc2ccc(Cl)c(C(=O)O)c2)=C(c2ccc(Cl)cc2)C1=O [SB-404290]	0	0	38	0	0	15	18	7	0	0
